AmpC detergent: AmpC beta-lactamase inhibition with detergent present; Potency, µM (series often up to 114 µM), actives largely listed as inhibitors; 370,000 tested, 0.041% active; AmpC hydrolysis of nitrocefin, absorbance 480 nm, 0.01% Triton; AID 485294; P00811; also: nearly all actives have a fitted effect of over 25% in size
Target sequence (P00811 whole entry, looked up): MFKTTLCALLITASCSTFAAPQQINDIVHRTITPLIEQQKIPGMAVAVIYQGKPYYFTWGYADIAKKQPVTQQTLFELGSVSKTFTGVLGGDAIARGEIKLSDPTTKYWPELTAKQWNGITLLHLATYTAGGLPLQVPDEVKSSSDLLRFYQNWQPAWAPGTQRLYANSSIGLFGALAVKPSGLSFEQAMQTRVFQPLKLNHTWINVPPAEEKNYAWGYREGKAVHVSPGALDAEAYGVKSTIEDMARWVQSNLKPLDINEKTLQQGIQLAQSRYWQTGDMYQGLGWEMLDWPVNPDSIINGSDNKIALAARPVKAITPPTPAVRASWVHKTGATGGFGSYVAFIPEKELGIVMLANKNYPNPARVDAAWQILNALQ
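AmpC (5.3 nM in the dispensed reagent) in 20 mM phosphate pH 7.0 with 0.01% (detergent screen) or 0.0001% Triton X-100 was preincubated with compounds for 15 min at room temperature. Nitrocefin was then added from an 800 uM solution, and hydrolysis was followed at 480 nm.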
Sm TGR inh: inhibitors of Schistosoma mansoni thioredoxin glutathione reductase; Q962Y6; purified TGR, DTNB reduction, TNB absorbance 405 nm; Potency, µM (titrated, usually from 114 µM), most hits filed as inhibitors; 360,000 tested, 3% active; AID 485364; also: nearly all actives have a fitted effect of over 60% in size
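First, TGR (20 nM dispensed) and NADPH were mixed with compound. Second, a 15 min room-temperature incubation followed. Third, further NADPH and then DTNB were added to start the reaction. Finally, TNB absorbance was monitored kinetically.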
AmpC no deterg: blocks E. coli AmpC beta-lactamase in detergent-free assay. P00811. AmpC nitrocefin hydrolysis, absorbance 480 nm, 0.0001% Triton. Potency, µM (series often up to 57.1 µM), usual class: inhibitors. 330,000 tested, 0.52% active; also: nearly all actives have a fitted effect of over 20% in size
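AmpC (5.3 nM in the dispensed reagent) in 20 mM phosphate pH 7.0 with 0.01% (detergent screen) or 0.0001% Triton X-100 was preincubated with compounds for 15 min at room temperature. Nitrocefin was then added from an 800 uM solution, and hydrolysis was followed at 480 nm.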
Numbers stand for hits; i = inactive; ? = inconclusive; nt = no result shown; ! = not confirmed by another sample; [ ] = dose if it differs, or a comment. The list is not random: actives were taken first. Their share in the collection is about 3.3%. Calls follow the shape of the dose curve; as a rule, active = well fitted curve in the direction sought with a large enough effect; inconclusive = small, poorly fitted or top-dose-only effect, or another doubt; inactive = no such curve, though single readings can be large; an effect the other way counts as inactive or inconclusive.

SMILES	AmpC detergent	Sm TGR inh	AmpC no deterg
O=C(NN=Cc1ccc(OC(F)F)cc1)c1ccc(NS(=O)(=O)c2cccs2)cc1	nt	nt	i
CCCN1CCN(CC2=C(C(=O)OCC)C(c3ccc(OC(C)C)cc3)NC(=O)N2)CC1 (stereo not drawn)	i	i	nt
CCc1ccccc1Nc1nn2c(=O)c3ccc(C(=O)NC(C)c4ccccc4)cc3nc2s1 (stereo not drawn)	i	i	nt
Cc1ccc(/C=N/NC(=O)C(O)c2ccccc2)o1 (stereo not drawn)	i	i	i
O=C(COc1ccc(S(=O)(=O)NC2CCCCC2)cc1)Nc1ccc(C(F)(F)F)cc1	i	i	nt
Cc1ccc(NC(=O)Cn2c(=O)n(CCC(=O)N3CCc4ccccc4C3)c(=O)c3ccccc32)c(C)c1	i	i	nt
CC1(C)CC(=O)C2=C(C1)OC1=C(C(=O)CC(C)(C)C1)C2c1ccc(O)cc1O	i	22µM	i
Cc1ccc(-c2nc3c(c(=O)c4ccccc4n3C)c(=O)n2Cc2ccco2)cc1	i	32µM	i
Cc1ccn2c(=O)nc(SCC(=O)NCCc3ccccc3)nc2c1	?	i	32µM
CCN(C1CCCCC1)S(=O)(=O)c1ccc(S(=O)(=O)N2CCN(CCC#N)CC2)cc1	i	i	6.3µM
Cc1ccc(NC(=O)c2nc(S(=O)(=O)Cc3ccccc3)ncc2Cl)cc1	i	3.2µM	i
Cc1ccc(C2=NN(CC(=O)NCCc3ccccc3)C(=O)CC2)cc1	i	i	nt
CCOc1ccc2ccccc2c1C(=O)N[C@@H]1C(=O)N2[C@@H]1SC(C)(C)[C@@H]2C(=O)O	5.01µM	i	5.62µM!
CCc1cccc(NC(=O)c2sc3nc[nH]c(=O)c3c2C)c1	i	i	nt
CCC(=O)N1CCc2cc(Br)cc(S(=O)(=O)N3CCC(C(=O)Nc4ccccc4F)CC3)c21	i	i	nt
COc1ccc(/C(O)=C2/C(=O)C(=O)N(Cc3ccco3)C2c2cccs2)cc1 (stereo not drawn)	i	i	i
CCc1ccccc1NC(=O)CSC1=C(C#N)C(c2ccc(O)c(OC)c2)C2=C(CCCC2=O)N1 (stereo not drawn)	i	40µM	i
CCCC(=O)C1=C(O)C(C(=O)OC)C(C)(C)CC1=NCc1ccccc1 (stereo not drawn)	i	100µM	i
CCOc1ccc(C(=O)Nc2cc(-c3cn4cccnc4n3)ccc2C)cc1OCC	i	i	nt
CCC1CN(C(=O)N2CCC(C(=O)NCc3cccc(C)c3)CC2)c2ccccc2O1 (stereo not drawn)	i	i	nt
Cc1ncc(CN2CCCC(C(=O)Nc3ccc(-c4cscn4)cc3)C2)cn1 (stereo not drawn)	i	i	i
Clc1ccc(N=c2ssnc2Cl)cc1	i	?	i
Cc1ccc(-c2nc(-c3cccnc3)sc2CC(=O)O)cc1	i	i	i
O=C(NC(=S)NNS(=O)(=O)c1ccccc1)c1cccnc1	i	8.91µM	i
COc1ccc(N(C(=O)/C=C\C(=O)Nc2ccc(C)cc2)C(C(=O)NCc2ccco2)c2ccc(C)cc2)cc1 (stereo not drawn)	i	44.7µM	nt
SMILES	AmpC detergent	Sm TGR inh	AmpC no deterg
CCc1ccc2nc(N=C(N)N)nc(C)c2c1	i	i	i
CN(CC(=O)NCc1ccc(Cl)cc1)S(=O)(=O)c1cccc2cccnc12	i	i	i
O=C(/C=C/c1ccccc1)c1ccc2c(c1)OCO2	i	?	i
CCOc1ccc(CCNC(=O)Cn2ncn3c(cc4ccccc43)c2=O)cc1OCC	i	i	nt
COc1ccc(-c2nc(CS(=O)(=O)CC(=O)Nc3ccc(Cl)cc3)c(C)o2)cc1	i	35µM	4µM
O=C(N/N=C/C(Cl)=C/c1ccc([N+](=O)[O-])cc1)C(=O)Nc1ccc(C(=O)O)cc1	i	?	i
O=C(CNC(=S)NC(=O)c1cccc([N+](=O)[O-])c1)c1ccccc1	i	i	12.6µM
COC(=O)CCCC1=CC2=C(c3ccccc3)C(=O)C(C)(OC(=O)C3CCCC3)C(=O)C2=CN1Cc1ccc(OC)cc1 (stereo not drawn)	i	22µM	i
Cc1sc(NC(=O)c2ccco2)c(C(c2cccnc2)N2CCN(C)CC2)c1C (stereo not drawn)	i	35.5µM	i
Cc1ccc(S(=O)(=O)c2nc(-c3ccco3)oc2NCC2CCCO2)cc1 (stereo not drawn)	?	8.9µM	i
Cc1ccccc1CS(=O)(=O)c1ncc(Cl)c(C(=O)Nc2ccc(F)cc2)n1	?	3.5µM	i
COc1ccc(NC(=O)CNS(=O)(=O)c2ccccc2)cc1Cl	i	i	0.63µM
CC(C)c1ccc(NC(=O)C2CCCN(S(=O)(=O)c3cccc4nsnc34)C2)cc1 (stereo not drawn)	i	i	nt
Cc1ccc2c(c1)=C/C(=C\c1c(O)[nH]c(=S)[nH]c1=O)C(=O)N=2	i	13µM	i
CCOc1ccccc1NC(=O)CSc1nc2c(oc3ccccc32)c(=O)n1-c1ccc(C)c(C)c1	i	i	nt
CCS(=O)(=O)c1ncc(Cl)c(C(=O)Nc2c(C(=O)c3ccc(C)cc3)oc3ccccc23)n1	i	i	nt
O=C(N/N=C/c1ccc(N2CCCCC2)o1)C(O)(c1ccccc1)c1ccccc1	i	22µM	i
Cc1ccc(N(Cc2cc3ccc(C)cc3[nH]c2=O)C(=O)c2ccco2)c(C)c1	i	8.9µM	i
COC(=O)c1ccc(NC(=O)C(=O)NCCc2csc(-c3ccc(F)cc3)n2)cc1	i	i	nt
COC(=O)CCCC1=CC2=CC(=O)C(C)(OC(=O)c3cccs3)C(=O)C2=CN1Cc1ccc2c(c1)OCO2 (stereo not drawn)	i	i	i
O=S(=O)(c1ccccc1)c1nc(-c2ccccc2)oc1N1CCN(c2cccc(Cl)c2)CC1	i	i	nt
CC(=O)Nc1ccc(Nc2nc(-c3sc(NC(C)=O)nc3C)cs2)cc1	i	i	1.8µM
CCOC(=O)N1CCN(C(=O)c2cnn(-c3cccc(F)c3)c2-n2cccc2)CC1	i	i	nt
O=C(CSc1nc(=O)n2ccccc2n1)NCCc1ccccc1	?	i	i
Cc1nn(C(C)C(=O)N2CCN(c3ccc(F)cc3)CC2)c(=O)c2c1sc1ccccc12 (stereo not drawn)	i	i	nt
SMILES	AmpC detergent	Sm TGR inh	AmpC no deterg
CCCC(=O)C1=C(O)C(C(=O)OC)C(C)(C)CC1=Nc1ccccc1 (stereo not drawn)	i	i	i
CCOc1ccccc1-c1noc(CSc2nnc(-c3ccccc3)n2-c2ccc(F)cc2)n1	i	i	nt
COc1ccc(NC(=O)C(CCS(C)(=O)=O)NC(C)=O)cc1 (stereo not drawn)	i	i	i
COc1ccccc1Oc1nc2c(c(=O)n(Cc3ccccc3F)c(=O)n2C)n1C	i	2.8µM	i
CCOC(=O)c1cnc2ccccc2c1Nc1cccc(OC)c1	i	i	nt
CC(C)=CC(=O)OCC(=O)Nc1ccc(F)cc1Cl	?	i[11.4 µM]	i
COc1cc2[nH]c(=S)nc(NCCc3ccc(C)cc3)c2cc1OC	i	i	i
CSc1ccc(C2Nc3cccc4cccc(c34)N2)cc1	?	25µM	i
O=C(Nc1ccc(NC(=S)NC(=O)c2cccs2)cc1)c1ccccc1	i	i	i
COc1ccc(CCNC(=O)c2ccc3c(c2)N(Cc2ccccc2C)C(=O)c2ccccc2S3)cc1OC	i	i	nt
COc1cccc(NC(=O)Cn2c(=O)n(Cc3ccc(C(=O)NCc4ccc5c(c4)OCO5)cc3)c(=O)c3ccccc32)c1	i	i	nt
COc1cccc(Cn2cnc3c2c(=O)n(C)c(=O)n3C)c1	i	i	nt

Screens: PubChem, National Center for Advancing Translational Sciences (NCATS)
